Assay [1] is described as follows: qHTS assay to identify aromatase inhibitors - cell viability counter screen (AID 743084).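 Note: cells stimulated with testosterone during compound exposure; nearly all actives have a fitted effect of over 55% in size.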 Note: potency is the fitted concentration of half-maximal effect. A general note: Quantitative high-throughput screening tests each substance at several concentrations.
The target of assay [2] is Aryl hydrocarbon receptor (Homo sapiens) (UniProt P35869). As to the kind of experiment: qHTS assay to identify small molecule that activate the aryl hydrocarbon receptor (AhR) signaling pathway (AID 743085).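 For activation: HG2L7.5c1 human HepG2 liver cells with stably integrated DRE-driven firefly reporter; series mostly up to about 70 µM.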 Note: nearly all actives have a fitted effect of over 15% in size. Note: potency is the fitted concentration of half-maximal effect. The procedure, abridged: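 Steps: seed HepG2-AhR-luc cells; allow 5 h at 37C; pin-transfer test compound or vehicle; incubate 24 h at 37C; add viability dye (30 min, 37C) and read fluorescence; add luciferase substrate (30 min, RT) and read luminescence.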

A short description of assay [3]: qHTS assay to identify small molecule that activate the aryl hydrocarbon receptor (AhR) signaling pathway - cell viability counter screen (AID 743086). Note: nearly all actives have a fitted effect of over 45% in size. Note: potency is the fitted concentration of half-maximal effect. In outline: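 Cytotoxicity counter screen: CellTiter-Fluor signal (30 min, 37 C) in 4000 HepG2 cells/well carrying the DRE-luciferase reporter, following 24 h compound exposure at 37 C.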
In assay [4] the target is Peroxisome proliferator-activated receptor gamma (Homo sapiens) (UniProt P37231). In words: qHTS assay to identify small molecule agonists of the peroxisome proliferator-activated receptor gamma (PPARg) signaling pathway (AID 743094; active = well fitted activation curve with a large enough effect in the signal ratio in the repeat runs, not every such curve was filed as active; the % refers to the signal ratio). In outline: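 Beta-lactamase FRET fluorescence was the read-out after a 1 h room-temperature substrate step, following 17 h compound treatment at 37C of HEK293H cells expressing a UAS-driven bla reporter responsive to PPARg.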

Assay [5] shares this target. In words: qHTS assay to identify small molecule antagonists of the peroxisome proliferator-activated receptor gamma (PPARg) signaling pathway (AID 743191; calls by dose curve; note: series mostly up to about 63 µM; nearly all actives have a fitted effect of over 30% in size). In outline:
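Beta-lactamase reporter under UAS control in HEK293H PPARg-bla cells; compound treatment 17 h at 37C. Read-out: fluorescence intensity after 1 h room-temperature incubation with LiveBLAzer B/G FRET substrate.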

Assay [6] is described as follows: qHTS assay to identify small molecule antagonists of the peroxisome proliferator-activated receptor gamma (PPARg) signaling pathway - cell viability counter screen (AID 743194). Note: nearly all actives have a fitted effect of over 55% in size. The procedure, abridged: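 Viability was measured as CellTiter-Glo luminescence in GeneBLAzer PPARg UAS-bla HEK293H cells. These cells had been exposed 17 h at 37 C to compounds together with rosiglitazone at 50 nM final, with the beta-lactamase readout taken in the same wells.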

Assay [7] can be described thus: qHTS assay for small molecule agonists of the antioxidant response element (ARE) signaling pathway (AID 743202; active = well fitted activation curve with a large enough effect in the signal ratio in the repeat runs, not every such curve was filed as active; the % refers to the signal ratio; note: potency is the fitted concentration of half-maximal effect). The procedure, abridged:
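Quantitative high-throughput format in HepG2 cells bearing an integrated ARE-beta-lactamase reporter. Compound exposure lasted 16 h at 37 C, and fluorescence was read 2 h after adding LiveBLAzer B/G substrate at room temperature.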

Assay [8] is described as follows: qHTS assay for small molecule agonists of the antioxidant response element (ARE) signaling pathway - cell viability counter screen (AID 743203; calls by dose curve; note: nearly all actives have a fitted effect of over 55% in size). The procedure, abridged:
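HepG2 cells carrying ARE-driven beta-lactamase; 2,000 cells/well; 5 hrs plating; compound pinned from DMSO; 16 hrs 37C/5% CO2; CellTiter-Glo added; 30 min RT; luminescence.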

Assay [9] in a line: qHTS assay for small molecule activators of the heat shock response signaling pathway - cell viability counter screen (AID 743209). Note: nearly all actives have a fitted effect of over 50% in size. In outline:
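Luminescence from CellTiter-Glo, added after the beta-lactamase FRET read, gave the viability signal. Cells were HSE-bla HeLa treated with DMSO-dissolved compounds for 5 h at 37 C following overnight plating.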

Assay [10] is described as follows: qHTS assay for small molecule activators of the heat shock response signaling pathway (AID 743210; active = well fitted activation curve with a large enough effect in the signal ratio in the repeat runs, with a control signal flat, not every such curve was filed as active; the % refers to the signal ratio;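 note: HeLa cells with beta-lactamase reporter driven by heat shock elements; series mostly up to about 63 µM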). The procedure, abridged: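 HeLa HSE-bla cells, overnight plating; cpd in DMSO 5 h, 37 C; LiveBLAzer B/G FRET substrate 2.5 h RT; fluorescence intensity read.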
The nature of assay [11]: qHTS assay to identify small molecule agonists of the peroxisome proliferator-activated receptor delta (PPARd) signaling pathway - cell viability counter screen (AID 743211). Note: nearly all actives have a fitted effect of over 55% in size. The procedure, abridged: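 Viability of GeneBLAzer PPARd UAS-bla HEK293H cells was assessed after 17 h compound incubation at 37C, using CellTiter-Glo reagent added after the reporter read and luminescence recorded 30 min later.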

For assay [12], the target named is Peroxisome proliferator-activated receptor delta (Homo sapiens) (UniProt Q03181). In words: qHTS assay to identify small molecule agonists of the peroxisome proliferator-activated receptor delta (PPARd) signaling pathway (AID 743212; calls by dose curve). The procedure, abridged: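 HEK293H PPARd-bla cells; 5 h preincubation 37 C/5% CO2; compound (DMSO) 37 C; LiveBLAzer B/G FRET substrate 2 h RT; fluorescence intensity.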

Assay [13] in a line: qHTS assay to identify small molecule antagonists of the peroxisome proliferator-activated receptor delta (PPARd) signaling pathway - cell viability counter screen (AID 743213). Note: nearly all actives have a fitted effect of over 50% in size. In outline: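 Luminescence from CellTiter-Glo, added after the bla read and incubated 30 min at room temperature, gives viability of HEK293H PPARd-bla cells exposed to compounds for 17 h at 37 C with 300 nM L165041.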

The target in assay [14] is Peroxisome proliferator-activated receptor delta (Homo sapiens) (UniProt Q03181). In words: qHTS assay to identify small molecule antagonists of the peroxisome proliferator-activated receptor delta (PPARd) signaling pathway (AID 743215; active = well fitted inhibition curve with a large enough effect in the signal ratio in the repeat runs, not every such curve was filed as active; the % refers to the signal ratio;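 note: cells stimulated with agonist L165041 at 300 nM final during compound exposure; series mostly up to about 62 µM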). The procedure, abridged: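 Read-out is beta-lactamase FRET fluorescence, measured 2 h after substrate addition at room temperature. Beforehand, UAS-bla HEK293H cells carrying the PPARd reporter were exposed to compounds with L165041 at 300 nM final for 17 h at 37 C.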

In assay [15] the target is Bile acid receptor (Homo sapiens) (UniProt Q96RI1). As to the kind of experiment: qHTS assay to identify small molecule antagonists of the farnesoid-X-receptor (FXR) signaling pathway (AID 743217; active = well fitted inhibition curve with a large enough effect in the signal ratio in the repeat runs, not every such curve was filed as active; the % refers to the signal ratio). The procedure, abridged: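 HEK 293T FXR-UAS-bla, 5000 cells/well; compound + CDCA 50 uM final; 16 h, 37 °C; B/G FRET substrate 2 h RT; fluorescence.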
Assay [16] is described as follows: qHTS assay to identify small molecule agonists of the farnesoid-X-receptor (FXR) signaling pathway - cell viability counter screen (AID 743218). Note: nearly all actives have a fitted effect of over 45% in size. The procedure, abridged:
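HEK 293T FXR-bla cells; 5 h pre-incubation, 16 h compound exposure at 37 C; LiveBLAzer substrate 2 h RT, then CellTiter-Glo 30 min RT, luminescence.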

For assay [17], the target named is Bile acid receptor (Homo sapiens) (UniProt Q96RI1). As to the kind of experiment: qHTS assay to identify small molecule agonists of the farnesoid-X-receptor (FXR) signaling pathway (AID 743220; active = well fitted activation curve with a large enough effect in the signal ratio in the repeat runs, not every such curve was filed as active; the % refers to the signal ratio). In outline: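 Beta-lactamase reporter under UAS control in GeneBLAzer FXR HEK 293T cells (5000/well) measured with LiveBLAzer FRET substrate after 2 h at room temperature. Compound exposure lasted 16 h at 37C.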

Assay [18] in a line: qHTS assay to identify small molecule antagonists of the farnesoid-X-receptor (FXR) signaling pathway - cell viability counter screen (AID 743221; active = well fitted cell-killing curve with a large enough effect in the repeat runs, not every such curve was filed as active; note: nearly all actives have a fitted effect of over 50% in size). The procedure, abridged: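 Quantitative HTS of the Tox21 10K library run in parallel with the beta-lactamase reporter read. HEK 293T cells carrying a UAS-driven bla reporter got compound and 50 uM CDCA (final) for 16 h; ATP-based luminescence followed.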

Assay [19] concerns the target Vitamin D3 receptor (Homo sapiens) (UniProt P11473). As to the kind of experiment: qHTS assay to identify small molecule agonists of the vitamin D receptor (VDR) signaling pathway (AID 743222; calls by dose curve). In outline:
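VDR-bla cells, 2,000/well; 4 h preincubation 37C; cpd (DMSO) 16 h; LiveBLAzer B/G substrate 2 h RT; fluorescence intensity read.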

Assay [20] shares this target. As to the kind of experiment: qHTS assay to identify small molecule antagonists of the vitamin D receptor (VDR) signaling pathway (AID 743223; active = well fitted inhibition curve with a large enough effect in the signal ratio in the repeat runs, not every such curve was filed as active; the % refers to the signal ratio). In outline: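 Fluorescence from LiveBLAzer B/G FRET substrate, read after 2 h at room temperature, reflects beta-lactamase reporter activity in VDR-bla cells treated 16 h at 37C with compounds and agonist 1alpha,25-dihydroxyvitamin D3 (3 nM final).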

Each structure is given as a SMILES string. “And” between values parts separate entries of the source, which are not always exact repeats. Equal entries are not always repeated. Records with an inconclusive call do not appear. Where a structure was tested more than once in an assay, its records may differ in their call. The source made the active and inactive calls. Unless noted, calls come from the whole dose curve; as a rule, active = well fitted curve in the direction sought with a large enough effect in the repeat runs; inconclusive = weak or mixed curves; inactive = no such curve, though single readings can be large; an effect the other way counts as inactive or inconclusive.

Sequence of Aryl hydrocarbon receptor (Homo sapiens) (P35869 whole entry, looked up): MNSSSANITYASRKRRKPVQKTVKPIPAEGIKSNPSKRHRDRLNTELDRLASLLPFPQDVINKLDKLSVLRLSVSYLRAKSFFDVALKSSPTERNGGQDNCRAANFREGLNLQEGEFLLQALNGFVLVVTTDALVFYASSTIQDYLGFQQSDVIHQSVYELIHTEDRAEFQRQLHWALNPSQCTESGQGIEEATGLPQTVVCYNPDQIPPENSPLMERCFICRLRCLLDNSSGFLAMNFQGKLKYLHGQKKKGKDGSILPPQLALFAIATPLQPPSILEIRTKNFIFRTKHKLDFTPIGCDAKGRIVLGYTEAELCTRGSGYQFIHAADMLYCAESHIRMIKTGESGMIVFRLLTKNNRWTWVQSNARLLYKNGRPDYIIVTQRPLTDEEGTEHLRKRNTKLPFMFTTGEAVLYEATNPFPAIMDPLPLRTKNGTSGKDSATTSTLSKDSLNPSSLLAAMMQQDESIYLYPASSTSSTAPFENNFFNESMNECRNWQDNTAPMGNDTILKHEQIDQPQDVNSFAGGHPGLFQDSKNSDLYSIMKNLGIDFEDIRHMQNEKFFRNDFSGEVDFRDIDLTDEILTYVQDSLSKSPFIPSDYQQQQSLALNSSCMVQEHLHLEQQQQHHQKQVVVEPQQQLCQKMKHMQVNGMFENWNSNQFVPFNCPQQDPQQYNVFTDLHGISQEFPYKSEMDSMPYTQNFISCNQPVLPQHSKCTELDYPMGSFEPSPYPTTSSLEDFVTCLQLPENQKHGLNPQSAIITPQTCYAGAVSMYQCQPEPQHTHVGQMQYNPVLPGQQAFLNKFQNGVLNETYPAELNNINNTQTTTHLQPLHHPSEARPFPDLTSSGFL
Sequence of Vitamin D3 receptor (Homo sapiens) (P11473 whole entry, looked up): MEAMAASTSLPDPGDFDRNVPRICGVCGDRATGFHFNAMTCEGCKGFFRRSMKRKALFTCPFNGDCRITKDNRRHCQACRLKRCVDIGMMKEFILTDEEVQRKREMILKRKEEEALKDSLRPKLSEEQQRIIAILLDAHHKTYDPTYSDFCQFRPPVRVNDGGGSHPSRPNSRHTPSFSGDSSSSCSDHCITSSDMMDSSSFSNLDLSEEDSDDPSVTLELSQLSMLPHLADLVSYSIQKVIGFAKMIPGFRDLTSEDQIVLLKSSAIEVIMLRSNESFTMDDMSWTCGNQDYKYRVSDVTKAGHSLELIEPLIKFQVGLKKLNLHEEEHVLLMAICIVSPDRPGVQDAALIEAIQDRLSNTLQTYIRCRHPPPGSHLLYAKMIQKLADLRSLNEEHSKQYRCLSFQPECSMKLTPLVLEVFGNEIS
Sequence of Peroxisome proliferator-activated receptor gamma (Homo sapiens) (P37231 whole entry, looked up): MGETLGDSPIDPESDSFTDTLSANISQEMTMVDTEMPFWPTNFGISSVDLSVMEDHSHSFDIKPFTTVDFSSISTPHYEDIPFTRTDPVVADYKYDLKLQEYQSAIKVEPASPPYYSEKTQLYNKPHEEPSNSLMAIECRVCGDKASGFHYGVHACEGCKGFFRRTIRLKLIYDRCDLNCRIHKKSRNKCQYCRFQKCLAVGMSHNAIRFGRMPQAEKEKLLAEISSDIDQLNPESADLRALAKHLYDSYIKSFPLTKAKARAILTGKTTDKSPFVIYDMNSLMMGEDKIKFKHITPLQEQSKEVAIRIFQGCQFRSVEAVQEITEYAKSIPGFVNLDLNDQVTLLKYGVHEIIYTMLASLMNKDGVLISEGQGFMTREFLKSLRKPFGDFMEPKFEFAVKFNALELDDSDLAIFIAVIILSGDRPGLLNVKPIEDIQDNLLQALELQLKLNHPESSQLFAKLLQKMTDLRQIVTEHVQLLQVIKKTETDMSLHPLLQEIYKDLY
Sequence of Bile acid receptor (Homo sapiens) (Q96RI1 whole entry, looked up): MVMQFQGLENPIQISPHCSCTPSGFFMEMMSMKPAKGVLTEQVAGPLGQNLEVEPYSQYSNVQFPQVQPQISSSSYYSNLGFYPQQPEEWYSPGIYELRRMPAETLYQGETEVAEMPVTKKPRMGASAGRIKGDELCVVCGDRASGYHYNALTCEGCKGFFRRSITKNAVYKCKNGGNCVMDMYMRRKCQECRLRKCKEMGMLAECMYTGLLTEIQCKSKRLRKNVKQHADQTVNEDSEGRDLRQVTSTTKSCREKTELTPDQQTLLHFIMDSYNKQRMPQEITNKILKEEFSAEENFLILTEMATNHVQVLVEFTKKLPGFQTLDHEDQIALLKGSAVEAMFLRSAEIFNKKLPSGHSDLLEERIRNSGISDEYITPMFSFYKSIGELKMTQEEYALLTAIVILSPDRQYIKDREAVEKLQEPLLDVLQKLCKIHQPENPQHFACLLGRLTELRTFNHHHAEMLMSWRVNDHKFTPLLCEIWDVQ
Sequence of Peroxisome proliferator-activated receptor delta (Homo sapiens) (Q03181 whole entry, looked up): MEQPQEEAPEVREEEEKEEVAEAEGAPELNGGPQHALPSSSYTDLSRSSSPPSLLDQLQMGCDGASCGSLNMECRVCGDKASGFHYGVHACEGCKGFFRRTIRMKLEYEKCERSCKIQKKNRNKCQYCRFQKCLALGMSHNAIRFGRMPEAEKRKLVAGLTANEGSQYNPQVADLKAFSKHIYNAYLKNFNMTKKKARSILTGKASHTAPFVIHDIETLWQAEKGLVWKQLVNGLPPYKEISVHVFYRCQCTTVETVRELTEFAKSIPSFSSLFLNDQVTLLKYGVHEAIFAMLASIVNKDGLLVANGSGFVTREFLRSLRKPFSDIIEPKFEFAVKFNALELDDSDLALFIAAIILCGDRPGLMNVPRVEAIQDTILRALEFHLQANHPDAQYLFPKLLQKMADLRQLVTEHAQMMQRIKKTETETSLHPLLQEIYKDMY

As to `CCCCCCCCCCCCOCC1CO1` (centres undefined), the Potency result in [1], in assay [2], in assay [3], in assay [5], in assay [6] and in assay [7] was “inactive” throughout. Moreover, the Potency entry in [8], in assay [9], in assay [11], in [13], in assay [16] and in [18] was “inactive” in each case. The Potency entry in assay [19] was “inactive”. The compound was classed as inactive in assay [4], in assay [10], in assay [12], in assay [14], in [15] and in assay [17].
For `C=CC(=O)OCCCCCCCC(C)C`, the Potency entry in assay [1], in assay [2], in [3], in assay [5], in [6] and in assay [7] was “inactive” in each case. The Potency result in assay [8], in [9], in assay [11], in assay [13], in assay [16] and in assay [18] was “inactive” in each case. The Potency result in [19] and in assay [20] was “inactive” each time. The call in assay [4], in [10], in assay [12], in assay [14], in assay [15] and in assay [17] was inactive.
In the case of `OC[C@@H](O)[C@@H](O)[C@H](O)[C@@H](O)CO`, the Potency entry in assay [1], in assay [2], in assay [3], in assay [5], in assay [6] and in assay [7] was “inactive” each time. The Potency result in assay [8], in assay [9], in assay [11], in assay [13], in assay [16] and in [18] was “inactive” in each case. The Potency result in assay [19] was “inactive”. The result in assay [4] and in assay [10] was inactive.
Regarding `Nc1c(S(=O)(=O)O)cc(Br)c2c1C(=O)c1ccccc1C2=O`, the Potency in [1] is 34.4 µM (active); in assay [2], 31.3 µM (active) and 30.6 µM (active); in assay [3], 24.3 µM (active); in assay [7], 27.9 µM (active). The compound was called inactive in assay [4] and in assay [10]. Also, the Potency result in assay [5], in assay [6], in assay [8], in [9], in [11] and in assay [13] was “inactive” each time. In addition, the Potency entry in assay [16], in assay [18], in [19] and in assay [20] was “inactive” throughout.
Consider `OCC#CCO`, for which the Potency result in assay [1], in [2], in [3], in [5], in [6] and in assay [7] was “inactive” throughout. Also, the Potency entry in assay [8], in assay [9], in [11], in [13], in assay [16] and in assay [18] was “inactive” throughout. Also, the Potency entry in assay [19] and in [20] was “inactive” each time. For the same compound, the compound was called inactive in assay [4], in assay [10], in assay [15] and in assay [17].
As for `CCCCOCCO`, the Potency result in [1], in [2], in assay [3], in assay [5], in assay [6] and in assay [7] was “inactive” throughout. Further, the Potency entry in assay [8], in assay [9], in assay [11], in [13], in [16] and in assay [18] was “inactive” each time. Also, the Potency entry in assay [19] and in assay [20] was “inactive” throughout. The result in [4], in [10], in assay [12], in [14], in [15] and in [17] was inactive.
With `O=Nc1ccc(O)cc1`, the Potency result in [1], in assay [3], in assay [5], in assay [6], in [7] and in [8] was “inactive” in each case. Also, the Potency result in assay [9], in [11], in assay [13], in [16] and in assay [18] was “inactive” each time. Further, the Potency in assay [2] was 53.2 µM (active) and inactive. Also, the call in assay [4], in assay [10], in assay [12], in assay [14], in assay [15] and in [17] was inactive.
For `O=[N+]([O-])C(CO)(CO)CO`, the Potency entry in assay [1], in assay [2], in assay [3], in assay [5], in [6] and in [8] was “inactive” each time. Moreover, the Potency result in assay [9], in assay [11], in assay [13], in assay [16], in assay [18] and in assay [19] was “inactive” throughout. In addition, the Potency entry in [20] is “inactive”. Moreover, the result in [4], in assay [10], in assay [12] and in [14] was inactive. The Potency in assay [7] is 33.9 µM (active) and 21.7 µM (active).

The values above are taken from PubChem BioAssay (Tox21).
